Experimental data: article PMC4336329 (PLoS ONE, 2015)
Out of some 310,000 compounds screened, about 2,200 (0.71%) showed an effect of 50% or more. Effects have a minus sign here. The list comes from a sample in which strong results are over-represented; it also holds similar structures and randomly drawn compounds.

molecular target: human ether-à-go-go-related gene (hERG) potassium channel (human, UniProt Q12809); experiment: primary screen, population patch clamp on CHO cells stably expressing hERG; higher = less effect of the substance
Sequence (Q12809 whole entry, looked up): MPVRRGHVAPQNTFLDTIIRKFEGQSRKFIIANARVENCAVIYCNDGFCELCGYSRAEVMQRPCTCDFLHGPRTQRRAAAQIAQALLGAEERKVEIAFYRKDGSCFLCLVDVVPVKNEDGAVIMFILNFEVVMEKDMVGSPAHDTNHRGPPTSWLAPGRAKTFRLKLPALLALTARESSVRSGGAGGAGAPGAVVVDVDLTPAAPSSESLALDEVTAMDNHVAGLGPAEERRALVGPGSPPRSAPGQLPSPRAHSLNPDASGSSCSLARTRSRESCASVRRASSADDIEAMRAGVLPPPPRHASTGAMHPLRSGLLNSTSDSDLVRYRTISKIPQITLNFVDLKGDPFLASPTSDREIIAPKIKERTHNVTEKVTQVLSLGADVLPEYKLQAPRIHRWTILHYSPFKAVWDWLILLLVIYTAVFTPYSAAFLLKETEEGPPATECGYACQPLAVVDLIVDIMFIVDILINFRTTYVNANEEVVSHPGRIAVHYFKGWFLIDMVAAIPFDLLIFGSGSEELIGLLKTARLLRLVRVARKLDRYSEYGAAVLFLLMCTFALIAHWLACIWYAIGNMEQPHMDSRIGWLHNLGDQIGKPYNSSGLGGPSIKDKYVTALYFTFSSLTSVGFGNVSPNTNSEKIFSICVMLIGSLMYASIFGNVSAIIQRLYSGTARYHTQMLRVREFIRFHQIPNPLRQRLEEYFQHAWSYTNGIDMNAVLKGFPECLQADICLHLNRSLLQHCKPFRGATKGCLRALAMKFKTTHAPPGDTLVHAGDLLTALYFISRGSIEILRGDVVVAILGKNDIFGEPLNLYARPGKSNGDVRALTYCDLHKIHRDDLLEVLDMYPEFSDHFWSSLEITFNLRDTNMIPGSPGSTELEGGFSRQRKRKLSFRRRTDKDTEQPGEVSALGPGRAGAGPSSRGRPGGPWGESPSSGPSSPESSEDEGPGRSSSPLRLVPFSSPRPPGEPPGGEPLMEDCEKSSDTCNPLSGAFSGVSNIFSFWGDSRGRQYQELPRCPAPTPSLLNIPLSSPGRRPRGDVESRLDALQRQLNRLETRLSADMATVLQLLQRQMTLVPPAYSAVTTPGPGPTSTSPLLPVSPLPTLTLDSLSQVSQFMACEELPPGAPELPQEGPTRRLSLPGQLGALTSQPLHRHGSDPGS

SMILES | hERG current change (%, negative = inhibition) at 1uM [%]
CCOC(=O)c1cnc2ccccc2c1NCCO | -15.2
O=C(Cn1c(=O)c(C(F)(F)F)nc2ccccc21)N1CCC2(CC1)OCCO2 | -0.212
CCN(CC)CCN(Cc1cc2ccc(C)cc2[nH]c1=O)C(=O)NC1CCCCC1 | -23.9
Cc1ccccc1N1CCN(S(=O)(=O)c2ccccc2)CC1 | 5.62
O=C(CCCSc1nc2ccccc2[nH]1)N1CCN(c2ccccc2)CC1 | -32.8
CC(CCc1ccc(O)cc1)NCc1ccc(Br)cc1 (stereo not drawn) | -66.8
CCOC(=O)C1CCCN(C(=O)c2cc(-c3ccc(C)cc3)on2)C1 (stereo not drawn) | -59.7
COc1cccc(CN2CCN(Cc3cccn3-c3cccnc3)CC2CCO)c1 (stereo not drawn) | -62.2
COc1cccc(N2CCN(S(=O)(=O)c3ccc(-c4coc(C)n4)cc3)CC2)c1 | 11.7
CC(C)Oc1cccc(C(=O)C2CCCN(C3CCOCC3)C2)c1 (stereo not drawn) | -5.96
CCOC(=O)N1CCC(N2CCCC(C(=O)c3ccc4cc(OC)ccc4c3)C2)CC1 (stereo not drawn) | -55.1
Br.CC(C)(C)C(=O)CN1C2=NCCN2c2ccccc21 | 2.72
O=C(O)C(=O)O.OCc1ccccc1OCCCN1CCC(Cc2ccccc2)CC1 | -65.9
COc1ccc(Nc2nc(N)nc(CN3CCC(Cc4ccccc4)CC3)n2)cc1 | -81
CC(NC(=O)CCC(=O)N1CCCCCC1)c1ccccc1 (stereo not drawn) | 16.8
Cc1cc(N2CCN(c3ccccc3)CC2)n2cc(-c3ccccc3)nc2n1 | -16.4
CCCCN(C(=O)c1ccc(Cl)cc1)C1CC2CCC(C1)N2C.Cl (stereo not drawn) | -15.6
O=C(Nc1ncnc2sc3c(c12)CCCCC3)c1ccc(F)cc1 | 14.2
O=C(Nc1ccccc1F)N(CCCN1CCOCC1)Cc1cc2cc3c(cc2[nH]c1=O)OCCO3 | 9.36
Nc1cccc(Oc2ccc([N+](=O)[O-])cc2)c1 | 7.1
O=C(NCC(=O)N(c1ccccc1)C(C(=O)NCC1CCCO1)c1ccccc1)c1ccco1 (stereo not drawn) | 13.9
Cc1cccn2c(=O)c3cc(C(=O)NC(C)c4ccccc4)c(=N)n(CCCn4ccnc4)c3nc12 (stereo not drawn) | -10.8
N=c1c(C(=O)NCC2CCCO2)cc2c(=O)n3ccccc3nc2n1C1CCCC1 (stereo not drawn) | -72.2

SMILES | hERG current change (%, negative = inhibition) at 1uM [%]
CCc1ccc(-n2nc3cc(C)c(N)cc3n2)cc1 | 13.3
Cl.c1ccc(CN2CCN(CCN3CCn4c3nc3ccccc34)CC2)cc1 | -62.3
Cc1cc(OCC(=O)NCCCn2ccnc2)c2c(C)cc(=O)oc2c1 | 14.7
CCOC(=O)c1ccc(NC(=S)N(CCCN2CCCC(C)C2)Cc2ccco2)cc1 (stereo not drawn) | -42.8
COC(=O)Oc1ccc(/C=N/NC(=O)CN(c2ccccc2Cl)S(C)(=O)=O)cc1OC | 9.16
Cc1cc(C(=O)N/N=C/c2cccc(Cl)c2Cl)no1 | 3.36
O=C(O)CCC(=O)Nc1sc2c(c1C(=O)NCc1ccccc1)CCCC2 | 0.699
CC1CCN(C(=O)COC(=O)c2cn(C)c3ccccc23)CC1 | 7.49
CCOc1ccc(C(=S)N2CCOCC2)cc1 | 5.79
CCc1nn(CC(=O)NCCCN2CCN(C)CC2)c(=O)c2cc3sccc3n12 | 5.53
COc1ccc(-c2cc(C(=O)N3CCN(C(=O)c4ccco4)CC3)[nH]n2)cc1 | -12.7
CCNC(=S)N1CCN(Cc2ccccc2)CC1.O=C(O)C(=O)O | -7.37
CC(C)=CCN1CCN(Cc2cccn2-c2nccs2)CC1CCO (stereo not drawn) | -1.62
O=C(c1ccco1)N1CCN(C(=O)c2ccc(-c3cccc(C(F)(F)F)c3)o2)CC1 | -63.5
Cc1ccc2c(c1)CCCN2C(=O)c1ccncc1 | 8.11
CN(C)CCCN(C(=O)COc1ccc(Cl)cc1)c1nc2ccc(F)cc2s1.Cl | 8.45
CCN(C(=O)CSc1nc(-c2cccs2)nc2ccccc12)C1CCS(=O)(=O)C1 (stereo not drawn) | -78.4
COc1ccc(C(=O)c2coc3ccc(O)c(CN4CCOCC4)c23)cc1 | 1.63
O=C(CN1CCC(C(=O)c2ccc(F)cc2)CC1)Nc1ccccc1 | -10.5
CC(C)CNC(=O)C1CCN(c2ccc(S(=O)(=O)N3CCOCC3)cc2[N+](=O)[O-])CC1 | -9.02
COC(=O)Cc1c(O)ccn(Cc2ccccc2OC)c1=O | 10.5
Cc1cc(NC(=O)c2ccc3c(c2)C(=O)N(C)C3=O)no1 | 16.4
O=[N+]([O-])c1ccc(N2CCOCC2)c2cccnc12 | -7.04

SMILES | hERG current change (%, negative = inhibition) at 1uM [%]
O=C(O)C(Oc1ccc2c(-c3ccccc3)cc(=O)oc2c1)c1ccccc1 (stereo not drawn) | 9.07
O=C(CN1CCCC1)NN=C(c1ccccc1)c1ccccc1 | -49
CCCCC(=O)Nc1cc(N(C)C)nc2ccccc12 | -30.7
COCC(=O)N1CCN(c2ccc([N+](=O)[O-])cc2)CC1 | -31.5
NC(=O)NCCCC(NC(=O)c1ccc(C#CC2(O)CCCCC2)cc1)C(=O)O (stereo not drawn) | 8.16
CCN1CCN(c2nc3c(c(=O)[nH]c(=O)n3C)n2Cc2ccccc2)CC1 | 1.8
COc1ccc2c(c1)C(=O)CC(c1ccc3c(c1)OCCO3)O2 (stereo not drawn) | 16.1
CN(C)CCCn1cnc2c(c1=N)C(c1ccccc1)c1ccc3ccccc3c1O2 (stereo not drawn) | -61.9
COc1cc(/C=N/NC(=O)C2CCN(CC(O)COCc3ccccc3)CC2)cc(OC)c1OC (stereo not drawn) | -34.2
O=C(CN1CCN(c2ccc([N+](=O)[O-])cc2)CC1)c1ccccc1 | -9.94
C/C(CC(=O)Nc1ccc(F)cc1)=N\NC(=O)Cc1csc(N)n1 | 16.1
c1ccc(Cn2c(CNc3nc4ccccc4n3CCN3CCOCC3)nc3ccccc32)cc1 | -54.4
CCOC(=O)CNC(=O)c1cc2c(=O)[nH]c3ccc(C)cc3c2s1 | 11.1
Cc1cc(C)cc(OCC(O)CN2CCN(Cc3ccc4c(c3)OCO4)CC2)c1.Cl (stereo not drawn) | -67.9
Cc1cccc(NC(=O)CN2CCN(C(=O)c3cncn3-c3ccc(F)cc3)CC2)c1C | -22.2
CCOC(=O)C1(CCOc2ccccc2)CCN(Cc2cccn2-c2cccnc2)CC1 | 9.53
COC(=O)c1cc(OC)c(OC)cc1NC(=O)C(C)c1ccc([N+](=O)[O-])cc1 (stereo not drawn) | 8.84
O=C(/C=C/c1ccc(F)cc1)NCCNC(=O)/C=C/c1ccc(F)cc1 | 16.8
N=c1c(C(=O)NCc2ccccc2)cc2c(=O)n3ccccc3nc2n1Cc1ccco1 | -75.5
CC1CC(C)CN(Cc2nc(N)nc(Nc3ccc4ccccc4c3)n2)C1 (stereo not drawn) | -61.1
C=CCn1c(=N)c(C(=O)NCCCOC)cc2c(=O)n3ccccc3nc21 | -22.3
COc1cccc(CN(C)CC(O)COC(c2ccccc2)c2ccccc2C)c1 (stereo not drawn) | -8.56
COC(=O)c1sc(Nc2ccccc2)nc1C | 13.5

SMILES | hERG current change (%, negative = inhibition) at 1uM [%]
COc1ccc(C(=O)N/C(=C\c2ccccc2)C(=O)N2CCOCC2)cc1 | 9.79
CCCCn1c(N)c(N(CC(C)C)C(=O)C2CCN(S(=O)(=O)c3ccc(C)cc3C)CC2)c(=O)[nH]c1=O | 2.62
COc1cccc(CNc2ccc([N+](=O)[O-])cc2C)c1 | 10.7
O=C(CCN1CCN(Cc2ccccc2)CC1)Nc1cccc(Cl)c1 | -45
OCCC1CN(Cc2cccn2-c2nccs2)CCN1Cc1ccc(F)c(F)c1 (stereo not drawn) | -85
COC(=O)c1ccc(OCC(O)CN(CC(C)C)CC(C)C)cc1 (stereo not drawn) | 6.51
COc1ccccc1Nc1nc(N)nc(CN2CCc3ccccc3C2)n1 | -2.7
CCOC(=O)C1=C(c2ccccc2)NC(=O)N(C(C)=O)C1c1cccc([N+](=O)[O-])c1 (stereo not drawn) | 10.2
CCOc1cc(C2C(C(=O)OCC(C)C)=C(C)N=C3SCCC(=O)N32)ccc1OC(C)=O (stereo not drawn) | -0.245
COc1ccccc1/C=C/CN1CCCC(CCC(=O)NCc2ccc(F)c(F)c2)C1 (stereo not drawn) | -26.2
Cc1ccc(C)c(NC(=S)N2CCN(CCO)CC2)c1 | 5.15
CSc1nnc2c3cc(C)ccc3n(Cc3ccccc3)c2n1 | 10.3
CC(Sc1ccc(Cl)cc1)C(=O)Nc1ccccc1-c1ccccc1 (stereo not drawn) | 17.4
COC(=O)c1ccc(C)c(NC(=O)c2ccc(Cl)c([N+](=O)[O-])c2)c1 | 5.94
CN=C1c2c(-c3ccccc3)c3cc(OC)ccc3n2CCN1C.Cl | -31.6
Cc1cc(C)nc(/N=C(\N)Nc2ccc(OCCC(C)C)cc2)n1 | -55.9
CCC(C)(C)NC(=O)C(c1ccco1)N(C(=O)Cn1nnc2ccccc21)c1ccc2c(c1)OCO2 (stereo not drawn) | 13.9
CCCCn1c2c(c(=N)c3ccccc31)CCC2.I | -16.6
CCOc1cc(/C=C2\C(=O)ON=C2c2ccccc2)cc(Br)c1O | 10.4
O=C(C[n+]1cccc2ccccc21)c1ccc([N+](=O)[O-])cc1.[Br-] | -53.8
Cc1ccc(NS(=O)(=O)c2ccc3c(c2)N(C)CCO3)cc1 | -79.6
